Several values for one entry are separate records, joined by “and”; a condition that tells them apart may be missing. Equal values may be shown once. About 2,000 (36%) of roughly 5,500 compounds were called active. Inconclusive results (about 18%) are left out. No stated cut-off is given here; in the data, active means normalized growth mostly below about 0.91 (no sharp cut-off); inconclusive means no clear call, values can overlap the other calls; inactive means mostly above about 0.92. Some of the results follow.
Assay: chemical genetic growth profiling, strain panel (AID 1159580);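 further: tested at 20 µM; growth read once vehicle control cultures reached saturation at 30 °C; 1 = growth at the plate median or of vehicle wells; lower values mean less growth of the strain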
Conditions: S. cerevisiae deletion strains, growth OD

Measured: normalized growth

Cn1c(=O)c2[nH]cnc2n(C)c1=O
inactive: locus YAL013W, strain DEP1, hits give low values 0.996 | locus YAL021C, strain ccr4, hits give low values 1.03 | locus YAL026C, strain drs2, hits give low values 1.03 | locus YAL030W, strain snc1, hits give low values 1.02 | locus YAL040C, strain CLN3, hits give low values 0.999 | locus YBL061C, strain skt5, hits give low values 1.02 | locus YBR009C, strain hhf1, hits give low values 1 | locus YBR021W, strain FUR4, hits give low values 0.968 | locus YBR023C, strain chs3, hits give low values 1.04 | locus YBR171W, strain sec66, hits give low values 1.04 | locus YBR229C, strain ROT2, hits give low values 0.983 | locus YBR231C, strain swc5, hits give low values 1.02 | locus YBR279W, strain paf1, hits give low values 1.02 | locus YCL011C, strain gbp2, hits give low values 1.02 | locus YCL016C, strain dcc1, hits give low values 1.04 | locus YCL029C, strain bik1, hits give low values 0.966 | locus YCL061C, strain MRC1 (second series), hits give low values 1 | locus YCL069W, strain vba3, hits give low values 1 | locus YCR088W, strain abp1, hits give low values 1.02 | locus YDL005C, strain med2, hits give low values 1.02 | locus YDL035C, strain GPR1, hits give low values 0.996 | locus YDL040C, strain nat1, hits give low values 1.02 | locus YDL074C, strain BRE1, hits give low values 1.02 | locus YDL101C, strain DUN1, hits give low values 0.985 | locus YDL134C, strain PPH21, hits give low values 0.985 | locus YDL185W, strain tfp1, hits give low values 0.979 | locus YDL192W, strain arf1, hits give low values 0.964 | locus YDR001C, strain nth1, hits give low values 1.01 | locus YDR069C, strain doa4, hits give low values 1.02 | locus YDR101C, strain arx1, hits give low values 0.975 | locus YDR137W, strain rgp1, hits give low values 1.04 | locus YDR150W, strain NUM1, hits give low values 0.99 | locus YDR159W, strain sac3, hits give low values 0.982 | locus YDR162C, strain NBP2, hits give low values 1.01 | locus YDR195W, strain ref2 1.01 | locus YDR297W, strain sur2, hits give low values 1.03 | locus YDR318W, strain mcm21, hits give low values 0.976 | locus YDR334W, strain swr1, hits give low values 1.02 | locus YDR335W, strain msn5, hits give low values 1.04 | locus YDR388W, hits give low values 0.975 | locus YDR392W, strain spt3, hits give low values 1.05 | locus YDR502C, strain sam2, hits give low values 1 | locus YEL003W, strain gim4, hits give low values 0.997 | locus YEL037C, strain rad23, hits give low values 1.02 | locus YEL061C, strain CIN8 (second series), hits give low values 1.02 | locus YEL061C, strain CIN8, hits give low values 0.989 | locus YER002W, strain NOP16, hits give low values 0.993 | locus YER015W, strain faa2, hits give low values 1.02 | locus YER016W, strain bim1, hits give low values 1.02 | locus YER110C, hits give low values 0.978 | locus YER111C, strain swi4, hits give low values 1 | locus YER155C, strain BEM2 (second series), hits give low values 1.02 | locus YER155C, strain BEM2, hits give low values 0.992 | locus YER167W, strain BCK2, hits give low values 0.988 | locus YFR010W, strain ubp6, hits give low values 0.99 | locus YGL078C, strain dbp3, hits give low values 0.987 | locus YGL086W, strain mad1, hits give low values 0.989 | locus YGL167C, strain pmr1, hits give low values 1.02 | locus YGL173C, strain kem1, hits give low values 1.02 | locus YGL227W, strain vid30, hits give low values 1.01 | locus YGL240W, strain doc1, hits give low values 1.02 | locus YGL248W, strain PDE1, hits give low values 0.99 | locus YGL253W, strain hxk2, hits give low values 1.03 | locus YGR078C, strain PAC10, hits give low values 0.992 | locus YGR135W, strain pre9, hits give low values 0.976 | locus YGR229C, strain SMI1, hits give low values 1.03 | locus YGR252W, strain gcn5, hits give low values 1.05 | locus YHR013C, strain ard1, hits give low values 1.05 | locus YHR027C, strain rpn1, hits give low values 1.02 | locus YHR030C, strain SLT2, hits give low values 0.984 and 0.992 | locus YHR079C, strain IRE1 (second series), hits give low values 0.965 | locus YHR079C, strain IRE1, hits give low values 0.988 | locus YHR094C, strain hxt1, hits give low values 0.985 | locus YHR129C, strain ARP1, hits give low values 0.995 | locus YHR142W, strain chs7, hits give low values 1.05 | locus YHR200W, strain rpn10, hits give low values 0.979 | locus YIL066C, strain RNR3, hits give low values 0.989 | locus YIL073C, strain SPO22, hits give low values 0.94 | locus YIL125W, strain kgd1, hits give low values 0.983 | locus YIR030C, strain dcg1, hits give low values 0.97 | locus YJL092W, strain hpr5, hits give low values 1.01 | locus YJL095W, strain BCK1 (second series), hits give low values 1.03 | locus YJL095W, strain BCK1, hits give low values 1.01 and 0.99 | locus YJL115W, strain asf1, hits give low values 1.03 | locus YJL129C, strain trk1, hits give low values 1.04 | locus YJL134W, strain LCB3, hits give low values 0.989 | locus YJL154C, strain vps35, hits give low values 1.01 | locus YJL164C, strain tpk1, hits give low values 1.01 | locus YJL166W, strain qcr8, hits give low values 1.02 | locus YJL168C, strain set2, hits give low values 0.978 | locus YJL187C, strain SWE1 (second series), hits give low values 0.984 | locus YJL187C, strain SWE1, hits give low values 1 | locus YJR043C, strain POL32, hits give low values 0.997

Reference: PubChem BioAssay AID1159580 (chemical genetic matrix, 2015)
